Source: PubChem BioAssay AID1159580 (chemical genetic matrix, 2015)
“And” between values parts separate entries of the source, which are not always exact repeats. Identical values can stand only once. In all, about 5,500 compounds went through this assay and about 2,000 (36%) were called active. Inconclusive results (about 18%) are left out. No stated cut-off is given here; in the data, active means normalized growth mostly below about 0.91 (no sharp cut-off); inconclusive means no clear call, values can overlap the other calls; inactive means mostly above about 0.92. The list shows a part of the results.

Experiment: chemical genetic growth profiling, strain panel (AID 1159580);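 further: tested at 20 µM; growth read once vehicle control cultures reached saturation at 30 °C; 1 = growth at the plate median or of vehicle wells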
Details: S. cerevisiae deletion strains, growth OD

Measured: normalized growth

NC(=O)NCCCC(N)C(=O)O (configuration not stated)
inactive: locus YAL013W, strain DEP1, stronger effect = lower value 1.01 | locus YAL021C, strain ccr4, stronger effect = lower value 0.962 | locus YAL026C, strain drs2, stronger effect = lower value 1.01 | locus YAL030W, strain snc1, stronger effect = lower value 1.01 | locus YBL061C, strain skt5, stronger effect = lower value 1.01 | locus YBR009C, strain hhf1, stronger effect = lower value 1.05 | locus YBR021W, strain FUR4, stronger effect = lower value 1.01 | locus YBR023C, strain chs3, stronger effect = lower value 1.01 | locus YBR171W, strain sec66, stronger effect = lower value 0.99 | locus YBR229C, strain ROT2, stronger effect = lower value 1.01 | locus YBR231C, strain swc5, stronger effect = lower value 1.03 | locus YBR279W, strain paf1, stronger effect = lower value 1.01 | locus YCL011C, strain gbp2, stronger effect = lower value 0.996 | locus YCL016C, strain dcc1, stronger effect = lower value 1 | locus YCL029C, strain bik1, stronger effect = lower value 0.998 | locus YCL061C, strain MRC1, stronger effect = lower value 0.992 | locus YCL069W, strain vba3, stronger effect = lower value 0.996 | locus YCR088W, strain abp1, stronger effect = lower value 0.995 | locus YDL005C, strain med2, stronger effect = lower value 0.996 | locus YDL035C, strain GPR1, stronger effect = lower value 1.03 | locus YDL040C, strain nat1, stronger effect = lower value 1 | locus YDL074C, strain BRE1, stronger effect = lower value 1.06 | locus YDL101C, strain DUN1, stronger effect = lower value 1.03 | locus YDL134C, strain PPH21, stronger effect = lower value 1.02 | locus YDL185W, strain tfp1, stronger effect = lower value 0.994 | locus YDL192W, strain arf1, stronger effect = lower value 0.993 | locus YDR001C, strain nth1, stronger effect = lower value 0.989 | locus YDR069C, strain doa4, stronger effect = lower value 1.02 | locus YDR101C, strain arx1, stronger effect = lower value 0.988 | locus YDR137W, strain rgp1, stronger effect = lower value 0.986 | locus YDR150W, strain NUM1, stronger effect = lower value 1.02 | locus YDR159W, strain sac3, stronger effect = lower value 1.04 | locus YDR162C, strain NBP2, stronger effect = lower value 1.04 | locus YDR195W, strain ref2 1.02 | locus YDR297W, strain sur2, stronger effect = lower value 1.01 | locus YDR318W, strain mcm21, stronger effect = lower value 0.983 | locus YDR334W, strain swr1, stronger effect = lower value 0.982 | locus YDR335W, strain msn5, stronger effect = lower value 0.993 | locus YDR388W, stronger effect = lower value 0.992 | locus YDR392W, strain spt3, stronger effect = lower value 0.96 | locus YDR502C, strain sam2, stronger effect = lower value 0.993 | locus YEL003W, strain gim4, stronger effect = lower value 0.994 | locus YEL037C, strain rad23, stronger effect = lower value 0.995 | locus YEL061C, strain CIN8 (second series), stronger effect = lower value 0.999 | locus YEL061C, strain CIN8, stronger effect = lower value 1.01 | locus YER015W, strain faa2, stronger effect = lower value 1 | locus YER016W, strain bim1, stronger effect = lower value 1.01 | locus YER110C, stronger effect = lower value 0.988 | locus YER111C, strain swi4, stronger effect = lower value 1 | locus YER155C, strain BEM2 (second series), stronger effect = lower value 1.04 | locus YER155C, strain BEM2, stronger effect = lower value 1.01 | locus YER167W, strain BCK2, stronger effect = lower value 1.04 | locus YFR010W, strain ubp6, stronger effect = lower value 0.982 | locus YGL078C, strain dbp3, stronger effect = lower value 1 | locus YGL086W, strain mad1, stronger effect = lower value 0.997 | locus YGL167C, strain pmr1, stronger effect = lower value 1.03 | locus YGL173C, strain kem1, stronger effect = lower value 1 | locus YGL227W, strain vid30, stronger effect = lower value 0.998 | locus YGL240W, strain doc1, stronger effect = lower value 1.07 | locus YGL248W, strain PDE1, stronger effect = lower value 1.01 | locus YGL253W, strain hxk2, stronger effect = lower value 1 | locus YGR078C, strain PAC10, stronger effect = lower value 1.05 | locus YGR135W, strain pre9, stronger effect = lower value 1 | locus YGR229C, strain SMI1, stronger effect = lower value 1.02 | locus YGR252W, strain gcn5, stronger effect = lower value 0.98 | locus YHR013C, strain ard1, stronger effect = lower value 1.01 | locus YHR027C, strain rpn1, stronger effect = lower value 0.997 | locus YHR030C, strain SLT2, stronger effect = lower value 1.01 | locus YHR079C, strain IRE1 (second series), stronger effect = lower value 0.977 | locus YHR079C, strain IRE1, stronger effect = lower value 0.992 | locus YHR094C, strain hxt1, stronger effect = lower value 0.995 | locus YHR129C, strain ARP1, stronger effect = lower value 1.04 | locus YHR142W, strain chs7, stronger effect = lower value 0.93 | locus YHR200W, strain rpn10, stronger effect = lower value 0.994 | locus YIL066C, strain RNR3, stronger effect = lower value 1.02 | locus YIL073C, strain SPO22, stronger effect = lower value 1.01 | locus YIL125W, strain kgd1, stronger effect = lower value 0.987 | locus YIR030C, strain dcg1, stronger effect = lower value 0.993 | locus YJL092W, strain hpr5, stronger effect = lower value 0.979 | locus YJL095W, strain BCK1 (second series), stronger effect = lower value 1.01 | locus YJL095W, strain BCK1, stronger effect = lower value 1.05 and 1.01 | locus YJL115W, strain asf1, stronger effect = lower value 0.988 | locus YJL129C, strain trk1, stronger effect = lower value 0.973 | locus YJL134W, strain LCB3, stronger effect = lower value 1.01 | locus YJL154C, strain vps35, stronger effect = lower value 0.997 | locus YJL164C, strain tpk1, stronger effect = lower value 0.981 | locus YJL166W, strain qcr8, stronger effect = lower value 1.01 | locus YJL168C, strain set2, stronger effect = lower value 1 | locus YJL187C, strain SWE1 (second series), stronger effect = lower value 1.02 | locus YJL187C, strain SWE1, stronger effect = lower value 1 | locus YJR043C, strain POL32, stronger effect = lower value 1.03 | locus YJR066W, strain TOR1, stronger effect = lower value 0.964
